Source: PubChem BioAssay (NCI)
This is part of a sample that, as a whole, favours compounds with a hit. Of some 79,000 tested, about 15% had one in any assay. Values without a mark were called inactive. Activity calls are given as the source filed them. Rule as the data show it: active = growth inhibition above about 70%; inactive = the rest.

Experiment: NCI Yeast Anticancer Drug Screen. Data for the rad52 strain (AID 147);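 also: 0% = growth of vehicle-treated control cultures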
Conditions: S. cerevisiae rad52 mutant growth inhibition, stronger effect = higher value
Method: Growth inhibition of yeast strains with defined genetic alterations is measured as a screen for potential anti-cancer activity. Selected strains with alterations in DNA damage repair or cell cycle control were exposed to compounds and growth inhibition was measured relative to vehicle treated controls. The strain used in this assay is rad52

| SMILES | growth inhibition (at 1.2 µM) | growth inhibition (at 3.7 µM) | growth inhibition (at 11.0 µM) | growth inhibition (at 33.0 µM) | growth inhibition (at 100.0 µM) |
| --- | --- | --- | --- | --- | --- |
| c1ccc2[nH]c(-c3cscn3)nc2c1 | -3% | -3% | -3% | 2% | -1% |
| CCOC(=O)[C@H]1Nc2ccc(OC)cc2C2c3ccccc3CC21 (stereo not given in full) | -22% | -27% | -20% | 57% | 90% (active) |
| CC1=C(SCc2ccccc2)C(=O)c2ccccc2C1=O | -28% | -24% | 4% | 81% (active) | 90% (active) |
| CCCOC(=O)C(F)C(Br)C(=O)OCCC (stereo not given) | 38% | 89% (active) | 96% (active) | 96% (active) | 99% (active) |
| N#CC(C#N)=NNc1ccc(S(=O)(=O)O)cc1 | -6% | 3% | 4% | 14% | 4% |
| O=c1ssc(=Nc2ccccc2)n1-c1ccccc1 | 10% | 9% | 5% | 20% | 62% |
| OCC(CO)C(c1cccc2ccccc12)c1cccc2ccccc12 | 3% | 42% | 98% (active) | 98% (active) | 88% (active) |
| COc1oc(C(=O)NC2CCCCC2)c(-c2ccc(Cl)cc2)c1S(=O)(=O)c1ccccc1 | -5% | 7% | 56% | 87% (active) | 84% (active) |
